# Test results reported in paper PMC4552634, “A New Set of Chemical Starting Points with Plasmodium falciparum Transmission-Blocking Potential for Antimalarial Drug Discovery” (PLoS ONE, 2015).
# Out of some 13,000 compounds screened, about 3,200 (25%) showed an effect of 50% or more. This is one part of the list.
# System: P. falciparum stage V gametocytes
# Design: BacTiter-Glo ATP luminescence viability of purified stage V gametocytes in 384-well plates, per cent inhibition versus DMSO
# Settings: 48 h, 5 µM; inhibitor
row,Compound,% Inhibition [%]
1,O=[N+]([O-])c1ccc(NC(=NCCOc2ccccc2)Nc2ccccc2Br)c(O)c1 [TCMDC-139982],18.66
2,COc1ccc(Nc2nccc(N3CCC(NC(=O)c4cc5ccccc5s4)C3)n2)cc1 (centres unmarked) [TCMDC-133614],-3.392
3,COc1ccc2nc3cc(Cl)ccc3c(NCCN3CCN(C)CC3)c2c1 [TCMDC-137476],105
4,Nc1ccc(-c2nc3ccc(Cc4ccc5nc(-c6ccc(N)cc6)[nH]c5c4)cc3[nH]2)cc1 [TCMDC-123486],52.65
5,CCOC(=O)c1ccc(NCc2ccccn2)cc1 [TCMDC-123821],-4.555
6,Cc1ccc(NC(=O)Nc2cccc(Cl)c2)cc1-c1ccc(C(=O)Nc2ccncc2)cc1 [TCMDC-133699],10.77
7,CCN(CC)CCCNc1nccc(N2CCc3ncnc(Nc4ccc(OCc5cccc(F)c5)c(Cl)c4)c3C2)n1 [TCMDC-135406],102.3
8,c1ccc(-c2nc(Nc3ccncc3)sc2-c2ccccc2)cc1 [TCMDC-139027],-36.52
9,NC(Cc1ccc(Cl)cc1)=NCCN1CCCCCC1 [TCMDC-137727],39.5
10,O=C(c1ccc(-c2ccc(Cl)cc2)o1)N1CCc2cc3nccc(N4CCN5CCC[C@H]5C4)c3cc21 [TCMDC-140116],93.89
11,Cc1cccc2[nH]c(-c3cccc(-c4cccc(CN5CCCC5CN)c4)c3)nc12 (centres unmarked) [TCMDC-132989],49.36
12,COc1cccc(CN2CCC3(CC2)CN(C(=O)Nc2ccc(Cl)c(Cl)c2)C3)c1 [TCMDC-136484],-4.115
13,CCN(CC)S(=O)(=O)c1ccc(CCOCCCCCNCC(O)c2cc(Cl)c(N)c(Cl)c2)s1 (stereo not drawn) [TCMDC-132091],31.84
14,Cc1cccc2nc(-c3cccc(-c4cccc(C(=O)NCCN5CCCC5)c4)c3)[nH]c12 [TCMDC-132323],21.11
15,O=C(Nc1ccc(Cl)cc1)c1cc(Cl)ccc1NC(=O)C1(c2ccc(Cl)cc2)CCCC1 [TCMDC-136643],-21.36
16,CCCNCc1ccc(-c2ccc(CN(CCOC)C(=O)c3ccco3)cc2)nc1 [TCMDC-141535],89.84
17,Cc1cccc2[nH]c(-c3ccc(-c4ccc(CN5CCN(c6ccncc6)CC5)cc4)cc3)nc12 [TCMDC-132919],17.4
18,COc1cccc(Cc2cnc3nc(N)nc(N)c3c2C)c1 [TCMDC-138060],-3.76
19,COc1ccc(C2C(C(=O)Nc3cc(Cl)c(OC)cc3OC)c3ccccc3C(=O)N2C)cc1 (stereo not drawn) [TCMDC-123596],80.19
20,CC(=O)Nc1nc(C(=O)Nc2ccc(-c3ccc(-c4nc5c(C)cccc5[nH]4)cc3)cc2)cs1 [TCMDC-137125],-51.44
21,COc1ccccc1CNC(=O)c1cc(C2CC2)nc2c1cnn2C(C)C [TCMDC-125250],49.1

row,Compound,% Inhibition [%]
1,COc1ccc(N2CCN(CCCCNC(=O)c3ccc(NC(=O)c4ccc(Cl)cc4)cc3)CC2)c(OC)c1 [TCMDC-138121],-18.96
2,COc1ccc2ccc(F)c(CC(=O)N3CCOC(CNCc4cccc(-c5ccsc5)n4)C3)c2n1 (centres unmarked) [TCMDC-135027],10.39
3,CC(C)(C)C(=O)Nc1ccc(C(=O)Nc2cccc(-c3nc4ccccc4[nH]3)c2)cc1 [TCMDC-123720],-0.3051
4,O=S(=O)(Nc1cccc(CCN2CCCCC2CCN2CCCC2)c1)c1ccc(-c2ccccc2)cc1 (stereo not drawn) [TCMDC-134093],39.18
5,CC(C)(Oc1c(C2CCN(CCCCNC(=O)c3ccc(-c4ccc(C#N)cc4)cc3)CC2)ccc2c1CCCC2)C(N)=O [TCMDC-134828],39.17
6,Cc1nc(C(=O)N2CCCC[C@H]2CNC(=O)c2ccc(-c3ccc(N4CCCC4=O)cc3C)cc2)c(-c2ccc(F)cc2)s1 [TCMDC-141437],4.719
7,c1cncc(CCNCc2cccc(-c3csc(-c4nc5ccccc5[nH]4)c3)c2)c1 [TCMDC-132878],-19.07
8,NC(=O)c1ccccc1OCC(=O)Nc1ccc(-c2cccc(-c3nc4ccc(C(F)(F)F)cc4[nH]3)c2)cc1 [TCMDC-132129],71.31
9,CCN(CC(C)O)C(=O)c1ccc(-c2ccc(-c3nc4cccc(C)c4[nH]3)cc2)cc1 (stereo not drawn) [TCMDC-132503],-12.34
10,CCOC(=O)c1ccc(NC(=O)Nc2ccc(-c3cccc(-c4nc5ccc(F)cc5[nH]4)c3)cc2)cc1 [TCMDC-133269],-27.05
11,COC(=O)c1cccc(N2CCN(CCCNC(=O)/C(=C/C=C/c3cc4cc(Cl)c(Cl)cc4[nH]3)OC)CC2)c1 [TCMDC-139338],20.82
12,CCCC(C)Nc1nc(C)cc(N[C@@H](CC(C)C)C(=O)NCCOc2ccccc2)n1 (some centres unmarked) [TCMDC-134898],-16.46
13,CCOC(=O)C1=C(C)NC2=C(C(=O)CC(C)(C)C2)C1c1ccc(Cl)cc1 (centres unmarked) [TCMDC-123497],10
14,COc1ccc2ncc(F)c(CCN3CCC(NCc4cc(F)c5c(c4)OCCO5)CC3)c2n1 [TCMDC-135849],84.79
15,CC(C)c1ccc(NC(=O)c2ccc(CN3CCCN(CC4CCCCC4)CC3)cc2)cc1 [TCMDC-136417],-19.72
16,CCOCc1cnc(C)nc1NCC(=O)c1c(C)[nH]c2cc(C)ccc12 [TCMDC-124067],-5.397
17,Cc1c[nH]c2cc(/C=C/C(=O)NC3CCC(CCN4CCc5ccc(C#N)cc5CC4)CC3)ccc12 (stereo not drawn) [TCMDC-139663],21.27
18,COc1ccc2nccc([C@@H](O)CN3CCC(NCc4cc5cc([N+](=O)[O-])ccc5[nH]4)CC3)c2c1 [TCMDC-140693],14.13
19,O=C(/C=C/c1ccc(Cl)c(Cl)c1)NCCCCCCN1CCN(C(=O)Nc2ccc(C(F)(F)F)cc2)CC1 [TCMDC-135824],-51.85
20,O=C(NCc1ccc(Cl)c(Cl)c1)[C@H]1CNCCN1C(=O)c1ccccc1 [TCMDC-141240],16.71
